# Inconclusive results are not listed. Where a call stands in place of a potency, no number is given. Calls of active or inactive are those of the source. Unless noted, calls come from the whole dose curve.
# Assays:
# [1] = biological target: Acetylcholinesterase (Homo sapiens) (UniProt P22303); assay: Acetylcholinesterase (AChE) small molecule antagonists: enzyme-based qHTS assay (AID 1347397); conditions: Potency: AChE enzyme activity inhibition; outcome: AChE enzyme activity inhibition; note: nearly all actives have a fitted effect of over 55% in size
# Procedure, shortened: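 Compound or DMSO vehicle was pin-transferred onto recombinant human AChE (50 mU/mL as dispensed) and left 30 min at room temperature. Acetylthiocholine with DTNB then started the reaction, read colorimetrically 10 min later.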
# [2] = biological target: Acetylcholinesterase (Homo sapiens) (UniProt P22303); assay: Acetylcholinesterase (AChE) small molecule antagonists: enzyme-based qHTS assay with human liver microsomes (AID 1347399); conditions: Potency: qHTS inhibition; outcome: qHTS inhibition; note: nearly all actives have a fitted effect of over 60% in size
# Procedure, shortened: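 Recombinant human AChE (50 mU/mL in the enzyme mix) and human liver microsomes (0.25 mg/mL final) were preincubated with compound and NADPH (0.25 mg/mL final) for 30 min at 37 C. Acetylthiocholine/DTNB was then added; thiocholine was read colorimetrically after 10 min at room temperature.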
# [3] = biological target: Acetylcholinesterase (Homo sapiens) (UniProt P22303); assay: Acetylcholinesterase (AChE) small molecule antagonists: fluorescence cell-based qHTS assay (AID 1347398); conditions: Potency: AChE activity; outcome: AChE activity; note: nearly all actives have a fitted effect of over 50% in size
# Procedure, shortened: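 Using neuroblastoma SH-SY5Y cells as the enzyme source, test chemicals are preincubated 30 min at 37 C; AChE-driven acetylthiocholine cleavage is then quantified by thiocholine-dependent Thiolite Green fluorescence after 40 min at room temperature.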
# [4] = biological target: Aromatase (Homo sapiens) (UniProt P11511); assay: qHTS assay to identify aromatase inhibitors (AID 743083; active = well fitted inhibition curve with a large enough effect in the repeat runs; note: series mostly up to about 70 µM; nearly all actives have a fitted effect of over 55% in size)
# Chain of Aromatase (Homo sapiens) (P11511 whole entry, looked up): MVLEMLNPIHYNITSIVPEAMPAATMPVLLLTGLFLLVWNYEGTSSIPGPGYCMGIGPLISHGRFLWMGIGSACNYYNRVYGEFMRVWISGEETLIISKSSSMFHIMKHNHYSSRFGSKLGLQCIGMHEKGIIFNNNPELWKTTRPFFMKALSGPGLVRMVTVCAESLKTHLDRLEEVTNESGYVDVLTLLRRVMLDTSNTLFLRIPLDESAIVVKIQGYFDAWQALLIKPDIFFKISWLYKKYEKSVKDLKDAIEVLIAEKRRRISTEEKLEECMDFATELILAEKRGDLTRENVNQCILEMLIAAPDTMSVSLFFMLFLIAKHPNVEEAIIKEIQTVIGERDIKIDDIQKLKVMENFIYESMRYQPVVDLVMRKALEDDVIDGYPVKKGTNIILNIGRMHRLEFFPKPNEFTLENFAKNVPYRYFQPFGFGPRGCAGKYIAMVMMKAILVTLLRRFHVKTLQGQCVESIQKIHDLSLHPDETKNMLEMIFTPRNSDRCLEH
# Chain of Acetylcholinesterase (Homo sapiens) (P22303 whole entry, looked up): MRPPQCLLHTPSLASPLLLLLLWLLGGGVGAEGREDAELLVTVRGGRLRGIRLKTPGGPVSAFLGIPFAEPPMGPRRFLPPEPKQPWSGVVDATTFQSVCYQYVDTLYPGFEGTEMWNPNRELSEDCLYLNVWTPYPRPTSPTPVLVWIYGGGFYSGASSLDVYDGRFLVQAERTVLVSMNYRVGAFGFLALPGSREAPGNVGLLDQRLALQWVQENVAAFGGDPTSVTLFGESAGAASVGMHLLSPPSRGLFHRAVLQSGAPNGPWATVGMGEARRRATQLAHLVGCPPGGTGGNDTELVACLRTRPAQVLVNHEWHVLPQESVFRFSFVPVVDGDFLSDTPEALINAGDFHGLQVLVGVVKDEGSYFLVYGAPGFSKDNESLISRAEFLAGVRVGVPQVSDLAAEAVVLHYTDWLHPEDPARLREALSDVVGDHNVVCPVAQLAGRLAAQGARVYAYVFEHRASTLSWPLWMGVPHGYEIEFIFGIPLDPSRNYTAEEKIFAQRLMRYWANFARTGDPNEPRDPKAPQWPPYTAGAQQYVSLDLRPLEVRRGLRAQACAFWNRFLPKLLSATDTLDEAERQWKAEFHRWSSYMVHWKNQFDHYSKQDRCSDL
compound,measurement,setting,value
Cc1cc(O)ccc1N,Potency,[1],inactive
same,Potency,[2],inactive
CCC(=O)OCc1ccc(OC)cc1,Potency,[1],inactive
same,Potency,[2],inactive
O=C1CCN(c2ccccc2)N1,Potency,[1],inactive
same,Potency,[2],inactive
CN1CCCCC1CCN1c2ccccc2Sc2ccc(S(C)=O)cc21 (centres undefined),Potency,[1],inactive
same,Potency,[2],inactive
Cc1cc(-c2ccc(N=Nc3cc(S(=O)(=O)O)c4ccccc4c3N)c(C)c2)ccc1N=Nc1cc(S(=O)(=O)O)c2ccccc2c1N,Potency,[1],inactive
same,Potency,[2],inactive
Cc1c(C)n(CCN(C)C)c2ccc(C(=O)OCCN(C)C)cc12,Potency,[1],inactive
same,Potency,[2],inactive
O=C(CCCN1CCN(c2ccccn2)CC1)c1ccc(F)cc1,Potency,[1],inactive
same,Potency,[2],inactive
COCCOc1cc2cc(C(=O)NC3CCN(C(C)C)CC3)n(CC(=O)Nc3ccc(Cl)cn3)c2cn1,Potency,[1],inactive
same,Potency,[2],inactive
Nc1cc(Cl)c(O)c(Cl)c1,Potency,[3],inactive
same,Potency,[2],inactive
CN1CCN2c3ccccc3Cc3ccccc3C2C1 (centres undefined),Potency,[1],inactive
same,Potency,[2],inactive
CC(C)C(=O)Nc1cccc(C2CN3CCSC3=N2)c1 (centres undefined),Potency,[1],inactive
same,Potency,[2],inactive
Cc1cc(=O)oc2cc(N(C)C)ccc12,Potency,[1],inactive
same,Potency,[2],inactive
NS(=O)(=O)c1cc2c(cc1C(F)(F)F)NCNS2(=O)=O,Potency,[1],inactive
same,Potency,[2],inactive
CC1(C)S[C@@H]2[C@H](NC(=O)C(c3ccccc3)S(=O)(=O)O)C(=O)N2[C@H]1C(=O)O (some centres undefined),Potency,[1],inactive
same,Potency,[2],inactive
COC(=O)c1cc(Cl)ccc1[N+](=O)[O-],Potency,[1],inactive
same,Potency,[2],inactive
CN(C)CCC=C1c2ccccc2C=Cc2ccccc21,outcome,[1],inactive
same,outcome,[2],inactive
N#C/C(=C1/SC[C@@H](c2ccc(Cl)cc2Cl)S1)n1ccnc1,Potency,[1],inactive
same,Potency,[2],inactive
NS(=O)(=O)c1cc2c(cc1Cl)NC(CC1CCCC1)NS2(=O)=O (centres undefined),Potency,[1],inactive
same,Potency,[2],inactive
CCN(CC)CCNC(=O)c1ccc(NC(C)=O)cc1,Potency,[1],inactive
same,Potency,[2],inactive
O=C(c1ccc(F)cc1)C1CCN(CCn2c(=O)[nH]c3ccccc3c2=O)CC1,Potency,[1],inactive
same,Potency,[2],inactive
O=C(O)c1cc(O)c2ccccc2c1O,Potency,[1],inactive
same,Potency,[2],inactive
O=S1(=O)CC(Cl)(Cl)C(Cl)(Cl)C1,Potency,[3],inactive
CCNC(=O)NCCCOc1cccc(CN2CCCCC2)c1,Potency,[3],inactive
same,Potency,[2],inactive
CCC1=C[C@@H]2CN(C1)Cc1c([nH]c3ccccc13)[C@@](C(=O)OC)(c1cc3c(cc1OC)N(C)[C@H]1[C@@](O)(C(=O)OC)[C@H](OC(C)=O)[C@]4(CC)C=CCN5CC[C@]31[C@@H]54)C2,Potency,[1],inactive
same,Potency,[2],inactive
O=C(Nc1ccc(Cl)c(Cl)c1)c1cc(Cl)cc(Cl)c1O,Potency,[3],inactive
Clc1ccc2c(c1)CCc1cccnc1C2=C1CCNCC1,Potency,[1],inactive
same,Potency,[2],inactive
[Cu+],Potency,[3],inactive
CN1CCC(=C2c3ccccc3CCc3sccc32)CC1,Potency,[1],inactive
same,Potency,[2],inactive
CN1C(=O)N(c2ccccc2Br)Cc2cnc(Nc3ccc4c(c3)OCC(CO)O4)nc21 (centres undefined),Potency,[1],inactive
same,Potency,[2],inactive
O=C1C=CC(=O)N1c1ccc(Cc2ccc(N3C(=O)C=CC3=O)cc2)cc1,Potency,[1],inactive
same,Potency,[2],inactive
O=C(CN1CCN(Cc2ccc3c(c2)OCO3)CC1)N1c2ccccc2Sc2ccccc21,Potency,[1],inactive
same,Potency,[2],inactive
CN(C(=O)CCCOc1ccc2[nH]c(=O)ccc2c1)C1CCCCC1,Potency,[1],inactive
same,Potency,[2],inactive
Oc1c(Cl)cc(Cl)c(Cl)c1Cc1c(O)c(Cl)cc(Cl)c1Cl,Potency,[3],inactive
same,Potency,[2],inactive
O=[N+]([O-])O[C@@H]1CO[C@H]2[C@@H]1OC[C@@H]2O,Potency,[4],inactive

# From PubChem BioAssay (Tox21)
